Measured values from ChEMBL document CHEMBL3988442, “University of Dundee, Small-Polar-MMV Screening Library” (2021).
Hit rate of the full screen: of about 69,000 compounds, about 420 (0.61%) showed an effect of 50% or more. The list comes from a sample in which strong results are over-represented; it also holds similar structures and randomly drawn compounds.

These molecules were tested against T1, Histidine--tRNA ligase (Leishmania infantum) (UniProt A4I591) (assay: Leishmania infantum Histidine tRNA synthetase (LdHisRS)). Conditions: 30 µM.
T1 sequence (whole entry): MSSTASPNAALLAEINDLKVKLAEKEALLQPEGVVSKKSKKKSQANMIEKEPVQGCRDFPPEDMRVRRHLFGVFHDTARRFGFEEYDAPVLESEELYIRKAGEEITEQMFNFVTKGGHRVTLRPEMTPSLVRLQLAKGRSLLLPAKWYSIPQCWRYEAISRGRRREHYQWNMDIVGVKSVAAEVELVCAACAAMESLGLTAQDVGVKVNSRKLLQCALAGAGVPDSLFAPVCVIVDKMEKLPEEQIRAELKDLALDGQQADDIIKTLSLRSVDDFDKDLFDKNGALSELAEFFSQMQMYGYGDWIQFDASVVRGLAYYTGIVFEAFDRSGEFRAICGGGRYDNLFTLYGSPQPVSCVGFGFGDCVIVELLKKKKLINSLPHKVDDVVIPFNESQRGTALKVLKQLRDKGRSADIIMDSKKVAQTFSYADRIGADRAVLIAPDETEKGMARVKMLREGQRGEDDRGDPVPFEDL
Format: functional
Design: scale not given: in the data most compounds retested in dose-response had high values

**Q.** O=S(=O)(c1cccnc1)N1C[C@@H]2COC[C@]2(COCC2CC2)C1 was tested. Which Percent Effect did it give?
**A.** 1.75%

**Q.** Which Percent Effect does the source give for Cc1nnc(NCc2cccnc2N(C)C)c(C#N)c1C here?
**A.** 15.4%

**Q.** Cc1cc(=O)n(C)cc1NC(=O)Cc1cc(F)ccc1F was tested. Which Percent Effect did it give?
**A.** 107%

**Q.** With CCN(C(=O)c1nc2c(s1)CCCN2Cc1ccccc1)C(C)C as the molecule, how does the Percent Effect read?
**A.** 74.4%

**Q.** OC1CCN(Cc2c(-c3ccco3)[nH]c3ncccc23)CC1 was tested. Which Percent Effect did it give?
**A.** 30.4%

**Q.** With CN(C)CCNC(=O)[C@H]1C[C@@H]2CN(C(=O)NC3CCCC3)C[C@H]1O2 as the molecule, how does the Percent Effect read?
**A.** 8.62%

**Q.** With COc1cc(C(=O)N2CCO[C@H]3[C@H](OCC4CC4)CC[C@@H]32)ccc1F as the molecule, how does the Percent Effect read?
**A.** 12.1%

**Q.** Which Percent Effect does the source give for O=C(C1CCOCC1)N1C[C@H]2CCC[C@@]2(COc2ccccn2)C1 here?
**A.** 0%

**Q.** How did the Percent Effect turn out when CN(C)C[C@H]1OC[C@@H]2CCN(C(=O)Cc3cccs3)C[C@@H]21 was run?
**A.** 7.89%

**Q.** Which Percent Effect does the source give for CC/N=c1/c(NC(=O)NCCOC)c(O)oc2ccccc12 here?
**A.** 12.4%

**Q.** Which Percent Effect does the source give for Cc1ccc(CN2CC[C@@H]3O[C@@H](C(=O)N4CCN(C)CC4)C[C@@H]32)cc1 here?
**A.** 9.62%

**Q.** How did the Percent Effect turn out when Cc1nnc(NC(=O)CN2CCc3nn(C)c(=O)cc3C2)s1 was run?
**A.** 9.62%

**Q.** For CS(=O)(=O)NC[C@@H]1OC[C@H]2CN(C(=O)c3ccc[nH]3)CC[C@H]21, which Percent Effect is on record?
**A.** -383%

**Q.** How did the Percent Effect turn out when COc1cccc(CN2C[C@@H]3CC[C@@](O)(c4ccccn4)[C@@H]3C2)c1OC was run?
**A.** 0%

**Q.** Which Percent Effect does the source give for N#Cc1c(SCCN2CCCCC2)sc2c(O)cc(O)nc12 here?
**A.** 24.7%

**Q.** Which Percent Effect does the source give for COc1cc(N2C[C@@H]3COC[C@]3(COCc3ccccn3)C2)ncn1 here?
**A.** 13.8%

**Q.** Which Percent Effect does the source give for Cc1cc(=O)n(CC(=O)Nc2ccc(Cl)cc2)nc1C here?
**A.** 7.2%

**Q.** How did the Percent Effect turn out when O=C(CC1CC1)N[C@@H]1CN(C(=O)c2ccsc2)C[C@@H]2CCCO[C@@H]21 was run?
**A.** 0.901%

**Q.** With NCC1CCN(C2CCN(c3ccc(-c4ccco4)cc3)CC2)C1 (stereo not given) as the molecule, how does the Percent Effect read?
**A.** 64.3%

**Q.** With Cn1nc2c(cc1=O)CN(Cc1coc(-c3ccc(F)cc3)n1)CC2 as the molecule, how does the Percent Effect read?
**A.** 90.3%

**Q.** With O=C(c1cocn1)N1C[C@@H]2CN(CC3CC3)CCO[C@@H]2C1 as the molecule, how does the Percent Effect read?
**A.** 7.56%

**Q.** Which Percent Effect does the source give for Cc1nc2c(c(=O)[nH]1)CN(C(=O)CC[C@@H]1CCCN3CCCC[C@H]13)C2 here?
**A.** 3.54%

**Q.** Which Percent Effect does the source give for COc1cccn(CC(=O)N(C)CCOc2cc(C)cc(C)c2)c1=O here?
**A.** 105%

**Q.** For Cc1nccn1-c1cccc(C2CCCN(C3CCCC3)C2)n1 (stereo not given), which Percent Effect is on record?
**A.** 65.2%

**Q.** How did the Percent Effect turn out when CC(C)(CN)NS(=O)(=O)c1cccc(F)c1F was run?
**A.** 11.8%

**Q.** How did the Percent Effect turn out when CCCn1nc2c(cc1=O)CN(Cc1nc(C)c(C)o1)CC2 was run?
**A.** 13.2%

**Q.** For O=C(C1CCOC1)N1CCC(OCc2ccccc2)CC1 (stereo not given), which Percent Effect is on record?
**A.** 16.8%

**Q.** Which Percent Effect does the source give for Cn1ccnc1CC1CCCN(C(=O)Nc2cccn(C)c2=O)C1 (stereo not given) here?
**A.** 17.3%

**Q.** For Cn1cc(C(=O)N2CCN(Cc3cscn3)CC2)ccc1=O, which Percent Effect is on record?
**A.** 15.3%

**Q.** With CS(=O)(=O)N1C[C@@H]2COC[C@]2(COCC(=O)N2CCCC2)C1 as the molecule, how does the Percent Effect read?
**A.** 2.73%

**Q.** Which Percent Effect does the source give for c1cncc(COCC2C[C@@H]3OCCN(Cc4cccnc4)[C@H]3C2)c1 (stereo not given in full) here?
**A.** 28.3%

**Q.** With Cn1ccc(CN2CCC(CC(=O)NC3CCCC3)CC2)cc1=O as the molecule, how does the Percent Effect read?
**A.** -8.33%

**Q.** For COc1cnc(N2CCN(C)CC2)nc1-c1ccnn1C, which Percent Effect is on record?
**A.** 13.7%

**Q.** O=C(C1=CCCC1)N1C[C@H]2CCC[C@@]2(COCc2ccncc2)C1 was tested. Which Percent Effect did it give?
**A.** 25.7%

**Q.** With O=C1CCCC2=C1C(c1ccc(F)cc1F)Nc1nonc1N2 (stereo not given) as the molecule, how does the Percent Effect read?
**A.** 14.6%

**Q.** With CCOc1ccc(-c2c(C#N)c(N)nc3c2COCC3)cn1 as the molecule, how does the Percent Effect read?
**A.** 21.7%

**Q.** How did the Percent Effect turn out when COc1c(C(=O)N2CCC(CSc3ccccc3)C2)c(C)nn1C (stereo not given) was run?
**A.** 19.2%

**Q.** O=C(c1ccncc1)N1C[C@@H]2CCN(c3cccnc3)C[C@@H]2C1 was tested. Which Percent Effect did it give?
**A.** 23.5%

**Q.** Which Percent Effect does the source give for Cn1cc(C(=O)N2CCN(c3ccccc3)CC2)ccc1=O here?
**A.** 11%

**Q.** CN(C)[C@H]1COC[C@@H]2CN(Cc3ccc4c(c3)OCO4)C[C@@H]21 was tested. Which Percent Effect did it give?
**A.** 16.2%

**Q.** For NCC1Cc2cc(-c3nccc(N4CCC(O)CC4)n3)cc(F)c2O1 (stereo not given), which Percent Effect is on record?
**A.** 51.4%

**Q.** Which Percent Effect does the source give for Cc1ncsc1CN1C[C@@H]2CCCO[C@@H]2[C@H](N(C)C(C)C)C1 here?
**A.** 14%

**Q.** For COC[C@@]12CC[C@@H](N3CCOCC3)C[C@H]1CCN(c1ncccc1Cl)C2, which Percent Effect is on record?
**A.** 22.9%

**Q.** Cc1nc([C@H]2C[C@H]3CN(C(=O)c4ccoc4C)CC[C@@H]3O2)no1 was tested. Which Percent Effect did it give?
**A.** 15.1%

**Q.** O=C(NCc1cccc(F)c1)Nc1ccn(CCN2CCOCC2)n1 was tested. Which Percent Effect did it give?
**A.** 11.2%

**Q.** CCC1CN(CCC(=O)N(C)C)CCN1CCOC (stereo not given) was tested. Which Percent Effect did it give?
**A.** 50%

**Q.** How did the Percent Effect turn out when CCCc1nc(CN2CCOC(CNc3cccnn3)C2)cs1 (stereo not given) was run?
**A.** 69%

**Q.** Which Percent Effect does the source give for COCc1nc2cc(NCc3ccc(CO)o3)ccc2o1 here?
**A.** 86.6%

**Q.** How did the Percent Effect turn out when OCCN1CCC2(CCc3cc(-c4ccoc4)ccc32)CC1 was run?
**A.** 24%

**Q.** NC(=O)c1ccc(N2CCCCC2)c(NC(=O)c2ccc(F)cc2Cl)c1 was tested. Which Percent Effect did it give?
**A.** 65.6%

**Q.** COc1ccccc1CC(=O)N1CC[C@H](O)[C@]2(CCCO2)C1 was tested. Which Percent Effect did it give?
**A.** 18.8%

**Q.** With CN(C)C(=O)N1C[C@H](Oc2ccccn2)[C@H]2OCCC[C@H]21 as the molecule, how does the Percent Effect read?
**A.** 8.74%

**Q.** For CC(C)c1cc(N2CCC(N)CC2)n2nccc2n1, which Percent Effect is on record?
**A.** 22.9%

**Q.** How did the Percent Effect turn out when Cc1nnc(N2CCc3cnc(C(C)C)nc3C2)c(C#N)c1C was run?
**A.** 46.7%

**Q.** For CS(=O)(=O)CCOCCNc1ccc(Br)cn1, which Percent Effect is on record?
**A.** 16.9%
